About 83,000 compounds went through this panel and 20% of them were active in at least one assay; those are over-represented in the sample as a whole.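 Cells were grown in 96-well plates and exposed to the test compound at a single concentration for 48 hours; results are reported as percent growth, with values below 10 considered active.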 A number with no mark means an inactive call. Calls of active or inactive are those of the source.

Assay in all cases: NCI-60 one-dose screen, 48 h (100 = growth as untreated, 0 = no growth, -100 = all killed)
Holding throughout (settings): 10 µM

In assay [1] the test system is SR leukemia.
Assay [2] deals with RPMI-8226 leukemia.
Assay [3] concerns OVCAR-8 ovarian.
Assay [4] deals with OVCAR-5 ovarian.
Assay [5] has as its system OVCAR-4 ovarian.
The test system of assay [6] is SK-OV-3 ovarian.
The subject of assay [7] is IGROV1 ovarian.
In assay [8] the test system is OVCAR-3 ovarian.
Assay [9] concerns HS 578T breast.
For assay [10], the system named is NCI/ADR-RES ovarian.

`C/C(=N\NC(=S)N1CCCC1)c1ccccn1`: the growth in assay [1] was 6.59% (active); in assay [2] it was 12.9%; in [3], 11.1%; in [4] it was 40.3%; in [5], 3.92% (active); in assay [6], 26.5%. The growth in assay [7] is -3.85% (active); in [8], 23.8%; in assay [9] it was 31.8%; in assay [10], -5.31% (active).
`COc1ccc(/C(CS(=O)(=O)c2ccccc2)=N\O)cc1`: the growth in [1] was 87%; in assay [2], 101%; in assay [3], 103%; in assay [4] it was 104%; in [5] it was 99.4%; in assay [6] it was 112%. In addition, the growth in [7] is 109%; in assay [8], 125%; in assay [9], 104%; in [10] it was 115%.
On to `COc1ccc(COC(=O)CC(C)C)cc1`, for which the growth was 97.1% in assay [1]; 103% in assay [2]; 96.1% in [3]; 100% in [4]; 109% in [5]; 102% in assay [6]. Further, the growth in assay [7] was 106%; in assay [8], 105%; in assay [9], 104%; in assay [10], 98.8%.
As for `CCC(O)c1ccc(Br)cc1NC(=O)c1cccc(Cl)c1` (stereo not given), the growth in assay [1] is 8.25% (active); in assay [2], 18.2%; in assay [3], 13.9%; in [4], 50.4%; in assay [5], 24.9%; in assay [6], 34%. The growth in assay [7] was 10.4%; in [8] it was 33.8%; in assay [9], 51%; in [10] it was 5.46% (active).
Take `C#Cc1ccc(-n2c(/C=C/c3cc(OC)c(OC)c(OC)c3)nc3ncccc3c2=O)cc1`: the growth in [1] was 11.2%; in assay [2], 40.9%; in [3], 75.1%; in assay [4], 120%; in [5] it was 63.4%; in assay [6] it was 65.9%. The growth is 56.3% in [7], 4.62% (active) in assay [8], 75.4% in assay [9] and 54.6% in assay [10].
On to `CCOCC[P+](c1ccccc1)(c1ccccc1)c1ccccc1`, for which the growth in [1] is 21.4%; in assay [2], 1.2% (active); in assay [3], 46.5%; in assay [4], 76.2%; in [5] it was 36.4%; in assay [6] it was 60.3%. For the same compound, the growth was 46.9% in assay [7], 33.8% in [8], 79.1% in assay [9] and 100% in assay [10].
On to `O=C(O)CCCN1C(=O)NC2(C1=O)c1ccccc1-c1ccccc12`, for which the growth is 100% in [1]; 99.9% in assay [2]; 97.3% in assay [3]; 101% in [4]; 106% in assay [5]; 103% in assay [6]. Further, the growth in assay [7] was 101%; in [8] it was 109%; in [9], 93.9%; in [10], 96.8%.
Take `Nc1cc2c(cc1Cl)-c1ccc(Cl)cc1C2=O`: the growth in assay [1] was 109%; in assay [2], 88.8%; in assay [3], 92.1%; in [4], 100%; in assay [5] it was 98.8%; in assay [6] it was 98.6%. The growth in [7] was 107%; in assay [8] it was 104%; in [9], 97.3%; in assay [10], 99.5%.
For `CN1CCN(c2nc(-c3cccnc3)nc3sc4c(c23)CCCCCC4)CC1`, the growth in assay [1] was 34.2%; in assay [2], 80.6%; in assay [3], 95.1%; in assay [4], 104%; in assay [5], 80.8%; in assay [6], 97.2%. Also, the growth in assay [7] was 102%; in assay [8], 95.8%; in assay [9] it was 85.3%; in assay [10], 89.3%.
`COc1ccc(-c2cc(=O)n(-c3nc4ccccc4[nH]3)[nH]2)cc1OC`: the growth in assay [1] was 48.6%; in [2] it was 81.4%; in assay [3], 64.8%; in assay [4] it was 93.1%; in assay [5] it was 93.8%; in [6], 87.2%. For the same compound, the growth in assay [7] is 70.6%; in [8] it was 90.1%; in assay [9] it was 48.2%; in [10], 20.1%.
Regarding `CCN(CC)CCn1c(=N)n(CC(O)c2ccc(Cl)c(Cl)c2)c2ccccc21` (stereo not given), the growth in [1] is 26.4%; in [2] it was 68.1%; in [3], 92.6%; in assay [4], 102%; in [5] it was 69%; in assay [6], 92.3%. The growth in assay [7] was 90.1%; in assay [8], 96.7%; in assay [9], 80.5%; in assay [10], 88.6%.
For the compound `COc1cc(C2CC(=O)Nc3c2c(C)nn3-c2nc3ccccc3[nH]2)cc(OC)c1O` (stereo not given), the growth was 9.39% (active) in [1]; 83.5% in assay [2]; 19.9% in assay [3]; 112% in [4]; 63.8% in assay [5]; 2.53% (active) in assay [6]. Moreover, the growth in assay [7] is 28.2%; in [8] it was 20.9%; in assay [9], 8.42% (active); in assay [10] it was 80.6%.
With `Nc1ccc(Sc2ccc3c4c2cccc4c(=O)n2c4ccccc4nc32)cc1`, the growth in [1] is 16.1%; in assay [2], 50.2%; in [3], 50.7%; in assay [4], 85.8%; in assay [5], 74%; in assay [6], 53.9%. For the same compound, the growth in assay [7] was 34.5%; in assay [8], 77.8%; in [9] it was 59.6%; in assay [10], 56.6%.
As for `O=C(N/N=c1/ccoc2cccnc12)N1CCN(c2ncccn2)CC1`, the growth in assay [1] is 20.6%; in assay [2], 30.6%; in assay [3] it was 25.3%; in [4], 50%; in [5] it was 18.3%; in assay [6], 15.4%. Further, the growth in assay [7] is 31.4%; in assay [8], 30.6%; in assay [9] it was 51.4%; in assay [10], 10.1%.

These data come from PubChem BioAssay (NCI).
